This note sets out measurements from PubChem BioAssay AID2018 (Sanford-Burnham Center for Chemical Genomics, 2009).

Among all 1,200 compounds or so, about 600 (50%) were called active. The set was probably picked from earlier hits. The list shows a part of the results. Results with a measured potency or affinity are listed apart. A number with no mark means an inactive call. Cut-off read from the data, not from the text of the source: active = inhibition above about 42%; inactive = the rest.

Chain of SUMO-conjugating enzyme UBC9 (Homo sapiens) (P63279 whole entry, looked up): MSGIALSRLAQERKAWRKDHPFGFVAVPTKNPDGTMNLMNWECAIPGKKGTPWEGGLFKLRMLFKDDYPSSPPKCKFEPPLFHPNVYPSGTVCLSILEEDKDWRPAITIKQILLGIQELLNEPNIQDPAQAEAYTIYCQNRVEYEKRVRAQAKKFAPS

The experiment has as its target SUMO-conjugating enzyme UBC9 (Homo sapiens) (UniProt P63279). Nature of the experiment: SUMOylation inhibitor hit validation, confirmation, SUMOylation inhibitor project, biochemical, AlphaScreen (AID 2018). The following applies: AlphaScreen in vitro SUMOylation assay; at 35 µM; hits give high values. (In general: In Alpha technology, singlet oxygen from a donor bead excites a nearby acceptor bead.)
With `CCc1cc2c(=O)nc3n(c2s1)Cc1ccccc1/C3=C(/O)c1cccc([N+](=O)[O-])c1`, the inhibition is 16.9%.

Turning to `Cc1cc2c(N)cccc2nn1`, the inhibition is 101% (active).

For the compound `Cc1ccc(C)c(S(=O)(=O)C(C#N)c2nc3ccccc3nc2N2CC(C)OC(C)C2)c1` (configuration not stated), the inhibition was 4.8%.

In the case of `O=C1C(=O)c2ccccc2C(O)=C1CCCCl`, the inhibition was 102% (active).

Turning to `Cc1cccc(NC(=O)CC2Nc3cccc4cccc(c34)NC2=O)c1` (configuration not stated), the inhibition is 28.8%.

Regarding `COc1ccc(S(=O)(=O)C(C#N)c2nc3ccccc3nc2N2CCCC(C)C2)cc1` (configuration not stated), the inhibition is 49.9% (active).

On to `COc1ccc2nc(-c3ccco3)c(-c3ccco3)nc2c1`, for which the inhibition was 76.8% (active).

Consider `N#Cc1c(N(CCO)CCO)nc(N)c2c(N)nc3c(c12)CC(=O)N3Cc1cccs1`, for which the inhibition was 52.9% (active).

As for `Fc1ccc(NC(=S)Nc2cccc3ccccc23)cc1F`, the inhibition is -4.6%.

`COCCn1c(N)c(C(=O)NCC2CCCO2)c2nc3ccccc3nc21` (configuration not stated): the inhibition was 42.3% (active).

For the compound `CCCCOc1ccc(CSc2ncn[nH]2)cc1`, the inhibition was 3.3%.

In the case of `S=C(Nc1ccc2nsnc2c1)N1CCCC1`, the inhibition is 17.9%.

Turning to `CCOC(=O)c1c(-c2ccccc2)oc2ccc(OC(C)C(=O)O)cc12` (configuration not stated), the inhibition was -14%.

Consider `Cc1cnc(C(=O)OCC(=O)c2ccc(F)cc2)cn1`, for which the inhibition was 1.5%.

As for `CCOC(=O)C1CC(=O)c2cc(OC)c(OC)cc2C1` (configuration not stated), the inhibition was 12.9%.

Turning to `COc1ccc(-n2nc3cc(C)c(N)c(Br)c3n2)cc1`, the inhibition is 18.3%.

Regarding `S=C(NCc1ccc2c(c1)OCO2)Nc1ccc2nsnc2c1`, the inhibition is 25.4%.

For `c1ccc2c3c(cc(N4CCOCC4)c2c1)OC1(N2CCOCC2)CCCCC1O3` (configuration not stated), the inhibition is 92% (active).

As to `O=C(CSc1ncccn1)NCc1ccc2c(c1)OCO2`, the inhibition is -9.4%.

With `CC(=O)c1ccc(NC(=S)Nc2cccc3ccccc23)cc1`, the inhibition was 7.1%.

In the case of `Oc1ccc(N=Cc2ccc(-c3cccs3)s2)cc1`, the inhibition is 52.6% (active).

As for `O=C1N=c2ccccc2=C1c1c(O)n(-c2cccc(F)c2)[nH]c1=O`, the inhibition is 12%.

For the compound `CCN(c1ccccc1)c1cc2ccccc2c(=O)[nH]1`, the inhibition is 35.3%.

Regarding `COc1ccc(N2C(=O)[C@@H]3[C@H](C2=O)[C@H]2c4ccccc4C=CN2[C@@H]3C(C)=O)cc1`, the inhibition was 53.6% (active).

Consider `O=[N+]([O-])c1cc(Cl)cc(/C=N/NC(=S)Nc2ccc(S(=O)(=O)N3CCOCC3)cc2)c1O`, for which the inhibition is 102% (active).

Turning to `Cc1oc2c(c1C(=O)N1CCC(C)CC1)C(=O)c1ccccc1C2=O`, the inhibition was 29.2%.

In the case of `COc1cccc(C(c2c(C)[nH]n(-c3ccccc3)c2=O)c2c(C)[nH]n(-c3ccccc3)c2=O)c1OC`, the inhibition was 89.3% (active).

Take `CCOc1c(Br)cc(/C=C2\C(=O)N(CCC#N)N=C2C)cc1OC`: the inhibition is 8.8%.

On to `O=C(NCCNc1ccc2ccccc2c1)c1cccn2c(=O)c3sccc3nc12`, for which the inhibition was 23.7%.

In the case of `C=CCOC(=O)C(C#N)c1nc2ccccc2nc1N1CCN(Cc2ccccc2)CC1` (configuration not stated), the inhibition is 22.9%.

As for `CCOc1ccc(NC(=S)Nc2cccc3ccccc23)cc1`, the inhibition was 4.4%.

In the case of `Cc1[nH][nH]c(=O)c1C(c1ccc(-c2ccc(Cl)cc2)o1)c1c(C)[nH][nH]c1=O`, the inhibition was 66.7% (active).

For the compound `S=C(Nc1ccc2nsnc2c1)N1CCCCC1`, the inhibition was 18.3%.

Take `C[n+]1cccc2ccc3c(c21)OC(N)=C(C#N)C3c1ccccc1` (configuration not stated): the inhibition is -6.6%.

With `Cc1cc(C)cc(NC(=S)Nc2cccc3cnccc23)c1`, the inhibition is 31.7%.

For the compound `Cn1c(C(=O)N2CCN(C(=O)c3ccco3)CC2)cc2c(=O)n3ccccc3nc21`, the inhibition is -14.7%.

Turning to `O=C1NNC(c2ccccc2)=N/C1=C\c1ccccc1Cl`, the inhibition was 101% (active).

For `N#Cc1sc2nc(-c3ccccc3)cc(-c3ccco3)c2c1N`, the inhibition was 96.1% (active).

In the case of `O=C(Cc1cc(=O)oc2cc(O)ccc12)NCC1CCC(C(=O)O)CC1` (configuration not stated), the inhibition was 6%.

As for `NCCSc1c(-c2ccccc2)[nH]c2ccccc12`, the inhibition is 4.2%.

`Cc1nn(-c2ccccn2)c2c1C(=O)C(Br)CC2` (configuration not stated): the inhibition was 97.2% (active).

Regarding `CC1=NN(c2ccccc2)C(=O)/C1=C\c1cn(CCC#N)nc1-c1ccc(Cl)cc1`, the inhibition was 60.8% (active).

As to `N#CC1=C(N)Oc2n[nH]c(-c3cccs3)c2C1c1ccoc1` (configuration not stated), the inhibition is 24.4%.

As to `CCOc1ccc(/C=N/NC(=O)c2cc(-c3ccco3)nc3ccccc23)cc1`, the inhibition was -1.6%.

As to `O=C1CC(N2CCOCC2)=NN1c1ccc([N+](=O)[O-])cc1`, the inhibition is 51.4% (active).

With `Nc1ccc(-c2nc3ccc(N)cc3[nH]2)cc1`, the inhibition was -8.6%.

Turning to `O=C(Nc1cccc2ccccc12)N1CCc2ccccc2C1`, the inhibition was 13.1%.

Turning to `C/C(CCc1ccco1)=N\NC(=O)CNc1cccc2ccccc12`, the inhibition is 6.1%.

In the case of `O=C(NCCc1ccccc1)c1ccc2nc(-c3ccco3)c(-c3ccco3)nc2c1`, the inhibition is 70.9% (active).

`Nc1nc(-c2ccco2)c(-c2ccco2)s1`: the inhibition was 55.9% (active).

For the compound `COc1ccc2oc(=O)c(C(=O)NCC3CCCO3)cc2c1` (configuration not stated), the inhibition is -13.9%.

On to `[O-]/C(=C(\C(=S)Nc1cccc2ccccc12)[n+]1ccccc1)c1ccc(Cl)s1`, for which the inhibition was 53.6% (active).

Turning to `CC(C)c1ccc(NC(=S)Nc2cccc3ccccc23)cc1`, the inhibition is 24.3%.

With `Cc1cc(C)c(S(=O)(=O)Nc2cc(SCC(=O)O)c(O)c3ccccc23)cc1C`, the inhibition was 43.1% (active).

Take `Cc1ccc(NC(=S)Nc2cccc3ccccc23)cc1F`: the inhibition is 3.1%.

In the case of `Cc1ccc(-c2cc(C(=O)N/N=C/c3ccc([N+](=O)[O-])o3)c3ccccc3n2)o1`, the inhibition is 30.3%.

For `Nc1ccc(N2CCCCC2)c2nonc12`, the inhibition was 78.2% (active).

As for `Cc1ccc(S(=O)(=O)NNC(=S)Nc2c(Cl)cccc2Cl)cc1`, the inhibition was -0.4%.

Take `O=C(COC(=O)c1cc(-c2cccs2)nc2ccccc12)NCc1ccco1`: the inhibition was 7.3%.

Take `Fc1cccc(-n2c(-c3cccs3)nc3nc4ccccc4nc32)c1`: the inhibition is 8.7%.

With `NS(=O)(=O)c1ccc(-c2ccc(/C=C3\NC(=S)NC3=O)o2)cc1`, the inhibition is 70.9% (active).

Consider `O=c1c2ccccc2nc2n1CCC2`, for which the inhibition was 97.9% (active).

For orientation: inhibition means the change of the read-out against control, counted positive when it falls.
